SW480 rereplic – induces DNA re-replication in SW480 colon adenocarcinoma cells. SW480 DNA re-replication, Hoechst DNA content imaging, 48 h. Potency, µM (highest dose often 46.1 µM), without a hit: at the top dose re-replication activation, hits mostly activators. hit rate 1.8% among 340,000. AID 624297; further: potency means the concentration at half of the fitted maximal effect; % of control where 0% means no effect; nearly all actives have a fitted effect of over 55% in size
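First, 250 cells per well were seeded. Next, compound or vehicle (23 nL) was pinned in, plates sat 48 hr at 37 C. Finally Hoechst was added for 40 min before fluorescence scanning.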
ASM inhibitor – blocks human secretory acid sphingomyelinase; P17405; placental ASM, HMU-PC fluorogenic substrate, 60 min; Potency, µM (top dose mostly 57.5 µM), without a hit: at the highest dose activity change, negative = inhibition, usual class: inhibitors; hit rate 0.006% among 340,000; AID 504937; further: potency means the concentration at half of the fitted maximal effect
Target sequence (P17405 47-631 limits assumed): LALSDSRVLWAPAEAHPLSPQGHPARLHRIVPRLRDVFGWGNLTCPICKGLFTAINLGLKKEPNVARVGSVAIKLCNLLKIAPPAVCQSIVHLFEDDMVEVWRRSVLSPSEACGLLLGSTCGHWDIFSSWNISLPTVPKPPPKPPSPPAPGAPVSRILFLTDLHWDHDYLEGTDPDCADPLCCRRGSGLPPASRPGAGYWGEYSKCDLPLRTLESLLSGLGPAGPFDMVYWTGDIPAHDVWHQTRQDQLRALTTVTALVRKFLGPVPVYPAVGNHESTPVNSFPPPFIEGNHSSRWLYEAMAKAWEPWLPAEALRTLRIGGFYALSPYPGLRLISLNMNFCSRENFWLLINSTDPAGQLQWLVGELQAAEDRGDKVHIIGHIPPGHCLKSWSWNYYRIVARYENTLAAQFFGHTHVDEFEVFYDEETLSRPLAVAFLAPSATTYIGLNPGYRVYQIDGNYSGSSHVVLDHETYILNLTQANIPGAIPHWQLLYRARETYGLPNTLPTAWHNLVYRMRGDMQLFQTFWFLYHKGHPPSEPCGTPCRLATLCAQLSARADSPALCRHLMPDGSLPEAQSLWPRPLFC
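Human placenta-derived ASM enzyme was preincubated with compound for 10 minutes at room temperature, then given fluorogenic substrate HMU-PC0 (9 uM final) for 60 minutes at 37 °C; a pH 10 stop preceded fluorescence reading at Ex 386/Em 447 nm.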
Giardia killer – Giardia lamblia killing. activity change, % at 7.66 µM, hits read low. AID 540267. Giardia lamblia trophozoite viability. hit rate 0.15% among 340,000; in the data active means activity change below about -80%; inconclusive means between about -30% and that limit;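 further: parasites exposed to compound for two days anaerobically before the ATP read; on the % scale 0 is the no-effect control and ±100 the full control effect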
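Giardia trophozoites, 100 cells per well, were exposed to compounds for 48 hrs at 37 deg C under anaerobic conditions; viability was then read as ATP content by bioluminescence after 15-30 min at room temperature.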
KB-3-1 tox – KB-3-1 parental cell cytotoxicity. KB-3-1 viability, CellTiter-Glo ATP luminescence, 72 h. hit rate 1.4% among 400,000. AID 1347075. Potency, µM (top dose mostly 46.1 µM), hits mostly cytotoxic; further: potency means the concentration at half of the fitted maximal effect; on the % scale 0 is the no-effect control and ±100 the full control effect; nearly all actives have a fitted effect of over 60% in size
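Cells are dispensed, compounds pinned in, plates held at 37 °C for 72 h, then CellTiter-Glo is added and luminescence read after 10 minutes. Cell line: parental KB-3-1 in phenol-red-free DMEM, 10% FBS.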
KB-V1 cytotox – kills drug-selected multidrug resistant KB-V1 cells | KB-V1 MDR cells viability, CellTiter-Glo, 72 h | Potency, µM (doses to about 46.1 µM), most hits filed as cytotoxic | hit rate 3.4% among 400,000 | AID 1347076; further: potency means the concentration at half of the fitted maximal effect; on the % scale 0 is the no-effect control and ±100 the full control effect; nearly all actives have a fitted effect of over 60% in size
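Following 72 h at 37 degrees C with compound, KB-V1 cell viability was read by CellTiter-Glo luminescence, medium being phenol-red-free DMEM plus 10% FBS; concentration-response parameters came from normalized, curve-fitted qHTS data.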
MCF10A rerep – DNA re-replication induction in MCF 10a cells | MCF 10A DNA re-replication, Hoechst nuclear intensity, 48 h | Potency, µM (top dose mostly 46.1 µM), inactives show at the top dose activity, positive = re-replication, most hits filed as activators | hit rate 2.9% among 350,000; further: potency means the concentration at half of the fitted maximal effect; % of control where 0% means no effect; nearly all actives have a fitted effect of over 50% in size
* marks the source's active call; other numbers are inactive results; i = inactive; ? = inconclusive; . = not tested or not shown. Hits are enriched below; roughly 6.9% of the tested compounds scored in any of these assays. Unless noted, the call rests on the fitted dose curve; in most records, active means well fitted curve in the direction sought with a large enough effect; inconclusive means small, poorly fitted or top-dose-only effect, or another doubt; inactive means no such curve, though single readings can be large; an effect the other way counts as inactive or inconclusive.

SMILES	SW480 rereplic	ASM inhibitor	Giardia killer	KB-3-1 tox	KB-V1 cytotox	MCF10A rerep
O=C(CN1CCN(S(=O)(=O)c2ccc3ccccc3c2)CC1)Nc1ccc2c(c1)CCC2	22%	-5%	16	i	18µM*	11%
COc1ccccc1C(=O)N1CCCC(c2nc(-c3cc(OC)c(OC)c(OC)c3)no2)C1 (centres undefined)	-1%	3%	-22	i	4.6µM*	16%
Cc1cccc(NC(=O)c2cc(-c3ccc4c(c3)OCCO4)on2)c1	.	.	.	?	i	.
COc1ccc(C(=O)/C=C2/C(=O)Nc3ccccc32)cc1	?	-4%	4	?	i	9.2µM*
Cc1cc(S(=O)(=O)NCc2ccccc2)ccc1OCC(=O)Nc1cccc([N+](=O)[O-])c1	-12%	-13%	11	i	13µM*	?
CCCNC(=O)C(=O)Nc1ccc2c(c1)N(S(=O)(=O)c1cccs1)CCC2	18µM*	-4%	5	?	?	15µM*
Cc1ccccc1NC(=S)N1CCN(Cc2ccccc2)CC1	5%	8%	-11	i	i	-22%
O=C(Nc1cccc([N+](=O)[O-])c1)Nc1cccs1	-9%	-4%	4	i	i	0.65µM*
Cc1nn(Cc2ccc(C(=O)NN)o2)c(C)c1Cl	?	-2%	-3	i	i	?
CC1=C(C(=O)NC2CCCc3c2cnn3-c2cccc(C)c2C)OCCO1 (centres undefined)	0%	5%	18	?	?	2%
COc1ccccc1CNn1c(-c2cccc(C)c2)nc2ccccc2c1=O	-4%	-4%	2	i	23µM*	14%
CN(C)c1nccc(N(Cc2ccccc2)Cc2ccccc2)c1C#N	-3%	-2%	-5	?	13µM*	?
COc1ccc(C2NC(=O)N(C)C3=C2C(=O)N(c2ccc(Br)cc2)C3)cc1 (centres undefined)	.	.	.	i	i	.
CCOC(=O)C[C@H]1c2cc(F)ccc2S(=O)(=O)N1Cc1cc(OC)c(OC)c(OC)c1	.	.	.	i	?	.
NC(=O)COc1ccccc1C(=O)Nc1ccccc1	.	.	.	i	i	.
COC(=O)[C@]12CCCCC=C1N(Cc1ccc3c(c1)OCO3)C(=O)[C@H](CC(=O)NCC1CCCCC1)C2	.	.	.	i	?	.
O=C1CCCc2cc3c(ccc4ccccc43)cc21	2%	13%	-6	i	i	18µM*
CN(C)c1ccc(CNC(=O)CCC(=O)N2Cc3ccccc3Oc3ncccc32)cc1	.	.	.	i	i	.
O=C(NCCCc1nc2ccccc2n1Cc1ccc(Cl)cc1Cl)c1ccco1	.	.	.	i	i	.
CC(NC(=O)C1CCN(C(=O)c2ccc(-n3ccc4ccccc43)s2)CC1)c1ccccc1 (centres undefined)	.	.	.	i	i	.
CCc1cccc2c(C(=O)CCl)c[nH]c12	?	0%	-9	i	i	23µM*
CCOC(=O)c1c(Cl)c(C)nn1-c1nc(OC)cc(OC)n1	-330%	4%	-4	?	2.9µM*	-50%
CCOc1ccccc1C1CC(=O)Nc2cc3c(cc21)OCCO3 (centres undefined)	2.9µM*	7%	27	0.46µM*	?	7.3µM*
COc1ccccc1NCC(=O)N/N=C(\C)c1cccs1	-24%	-1%	-12	i	i	0%
O=C(NCc1cccc(F)c1F)C1CCC(=O)N(C2CCCCCC2)C1 (centres undefined)	0%	0%	1	.	.	5%
SMILES	SW480 rereplic	ASM inhibitor	Giardia killer	KB-3-1 tox	KB-V1 cytotox	MCF10A rerep
CCN(Cc1ccccc1)C(=O)c1cc2c(s1)-c1c(C)cccc1OC2	.	.	.	i	i	.
Cc1ccc(NC(=O)C2SC(=Nc3ccccc3)C(C(=O)Nc3ccc(Cl)cc3)=C2N)cc1 (centres undefined)	-8%	-14%	9	i	i	21µM*
COc1ccc(-c2noc(CC(=O)N(C)c3cc(Cl)c(OC)cc3OC)n2)cc1	.	.	.	i	i	.
COC(=O)[C@@]1(Cc2ccc(F)cc2)[C@H]2c3cc(C(=O)N4CCCC4)n(Cc4ccc(C)c(F)c4F)c3C[C@H]2CN1C(=O)c1ccccc1	.	.	.	?	23µM*	.
CC(SC#N)C(=O)C12CC3CC(CC(C3)C1)C2 (centres undefined)	?	-2%	4	21µM*	i	18µM*
COc1ccc(N(C(C)C(=O)N/N=C/c2ccc(OCC(C)C)cc2)S(C)(=O)=O)cc1 (centres undefined)	4.1µM*	-10%	-1	i	?	19%
CN1CCN(C2Cc3cc(F)ccc3Sc3ccc(Cl)cc32)CC1 (centres undefined)	?	-2%	3	i	i	21µM*
CCOC(=O)N1CCN(C(=O)c2oc3ccc(S(=O)(=O)N(CC)CC)cc3c2C)CC1	-1%	0%	14	i	i	14%
O=C(CNC(=O)c1cccs1)c1ccc(F)cc1	?	4%	-3	i	i	23µM*
CCN(CC)c1ccc(NC(=O)c2sc3nc4c(cc3c2N)CN(C)CC4)cc1	.	.	.	i	i	.
CCOC(=O)CC1(NC(=O)c2cc(COc3cccc(OC)c3)on2)CCCCC1	1%	-1%	-10	i	i	24%
O=C(COc1ccccc1)N(Cc1nnc(-c2ccccc2Cl)o1)C1CC1	-1%	3%	-15	i	i	3%
COc1ccc(C(CNC(=O)COc2ccccc2C)N2CCOCC2)cc1 (centres undefined)	3%	-1%	-14	i	18µM*	0%
Cc1nn2c(N3CCN(C(=O)c4ccco4)CC3)cc(C(C)(C)C)nc2c1-c1ccccc1	-6%	4%	4	?	18µM*	-3%
Cc1ccc(S(=O)(=O)N2CCN(CC(=O)Nc3ccc4c(c3)CCC4)CC2)cc1C	-3%	-5%	20	?	2.9µM*	7%
Cc1ccn2c(=O)c(NC(=O)c3cccs3)c(C)nc2c1	23µM*	0%	7	i	i	-1%
COc1cc(C(=O)OCC(=O)Nc2ccc(OC(F)F)cc2)cc(OC)c1OC	-17%	17%	-5	i	i	3%
O=C(Nc1cccc(S(=O)(=O)NC2=NCCCCC2)c1)c1cc(-c2ccncc2)nc2ccccc12	-6%	-2%	23	i	i	-3%
CC(=O)Nc1c(Br)cc2c(c1Br)Cc1cc([N+](=O)[O-])ccc1-2	4.1µM*	-4%	11	i	?	?
CCOc1ccc(/C=N/OCC(=O)Nc2ccc(OCc3ccccc3)cc2)cc1OC	-13%	-6%	16	i	?	?

Bioassay records as filed in PubChem.
